Compound activity deposited in PubChem BioAssay by National Center for Advancing Translational Sciences (NCATS).
Only a selection was taken, and hits are over-represented in it overall.
Shiga toxin inh – inhibitors of Shiga toxin in Vero cells; Vero cells, Shiga toxin protein synthesis inhibition reporter; 290,000 compounds, 9.2% hits; inhibition, % at 38.7 µM; in the data active = inhibition mostly above about 28%, no sharp cut-off; inactive = mostly below about 43%; also: 0% is about no effect
LmPK inh – inhibitors of Leishmania mexicana pyruvate kinase | Q27686 | purified LmPK, Kinase-Glo ATP luminescence, 1 h | Potency, µM (doses to about 57.5 µM), inactives show top-dose activity change, negative = inhibition, usual class: inhibitors | 290,000 compounds, 0.37% hits; also: potency is read from the fitted curve at half-maximal effect; % is scaled to controls: 0 for no effect and ±100 for the full control effect
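Purified LmPK (0.1 nM) converted ADP (0.1 mM) to ATP with PEP (0.5 mM) in imidazole buffer pH 7.2 with KCl and MgCl2, 1 h at room temperature. ATP was read by Kinase-Glo luminescence; data normalized to uninhibited and no-enzyme controls.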
Cycloheximide cs – counter-screen hit for Shiga toxin inhibitors, cycloheximide. max response, %. cell reporter, cycloheximide protein synthesis inhibition counterscreen. 300,000 compounds, 12% hits. AID 2314; in the data active = max response mostly above about 13%, no sharp cut-off; inactive = mostly below about 14%; also: read at 38.3 µM for the half of the compounds with a filed dose; 0% is about no effect
FBPA Giardia inh – inhibitors of Giardia lamblia fructose-1,6-bisphosphate aldolase; A8B2U2; purified Giardia FBPA; Potency, µM (titrated, usually from 59.6 µM), for inactives: at the top dose activity, negative = inhibition, hits mostly inhibitors; 290,000 compounds, 0.71% hits; also: potency is read from the fitted curve at half-maximal effect; % is scaled to controls: 0 for no effect and ±100 for the full control effect; nearly all actives have a fitted effect of over 55% in size
Target sequence (A8B2U2 whole entry, looked up): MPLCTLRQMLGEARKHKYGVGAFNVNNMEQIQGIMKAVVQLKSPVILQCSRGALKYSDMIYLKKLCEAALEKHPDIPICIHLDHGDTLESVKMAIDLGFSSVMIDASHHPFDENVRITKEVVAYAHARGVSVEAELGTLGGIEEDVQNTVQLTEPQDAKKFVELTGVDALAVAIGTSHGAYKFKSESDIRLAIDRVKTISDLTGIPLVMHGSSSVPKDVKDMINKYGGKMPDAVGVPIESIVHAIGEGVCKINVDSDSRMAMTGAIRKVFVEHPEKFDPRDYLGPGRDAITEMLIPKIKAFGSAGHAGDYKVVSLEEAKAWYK
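Giardia FBPA (40 nM reagent) was preincubated 10 min at RT with compound (up to 57.5 uM final), then substrate plus GAPDH/TPI/NAD/arsenate coupling system with diaphorase/resazurin was added; resorufin fluorescence (525/598 nm) was read after 20 min.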
Sm TGR block – blocks Schistosoma mansoni thioredoxin glutathione reductase; purified TGR, DTNB reduction, TNB absorbance 405 nm; Potency, µM (titrated, usually from 114 µM), without a hit: at the top dose activity change, negative = inhibition, hits mostly inhibitors; 360,000 compounds, 3% hits; AID 485364; also: potency is read from the fitted curve at half-maximal effect; % is scaled to controls: 0 for no effect and ±100 for the full control effect; nearly all actives have a fitted effect of over 60% in size
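First, TGR (20 nM dispensed) and NADPH were mixed with compound. Second, a 15 min room-temperature incubation followed. Third, further NADPH and then DTNB were added to start the reaction. Finally, TNB absorbance was monitored kinetically.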
Tb PYK inh – T. brucei pyruvate kinase inhibition; Q57TT1; TbPYK enzyme, Kinase-Glo Plus ATP luminescence, 45 min; Potency, µM (titrated, usually from 76.8 µM), for inactives: at the highest dose activity, negative = inhibition, hits mostly inhibitors; 410,000 compounds, 0.12% hits; AID 624173; also: potency is read from the fitted curve at half-maximal effect; % is scaled to controls: 0 for no effect and ±100 for the full control effect; nearly all actives have a fitted effect of over 50% in size
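Quantitative HTS: titrated library compounds versus trypanosomal pyruvate kinase in TEA buffer (pH 7.2) containing KCl, MgCl2, BSA and Tween-20. Reactions were initiated with ADP, 130 uM final. Kinase-Glo Plus luminescence was read after 45 min at RT.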
* marks the source's active call; other numbers are inactive results; ? = inconclusive; . = not tested or not shown; ! = not confirmed by another sample; [ ] = dose if it differs, or a comment. Unless noted, calls follow the shape of the dose curve; as a rule, active = well fitted curve in the direction sought with a large enough effect; inconclusive = small, poorly fitted or top-dose-only effect, or another doubt; inactive = no such curve, though single readings can be large; an effect the other way counts as inactive or inconclusive.

SMILES | Shiga toxin inh | LmPK inh | Cycloheximide cs | FBPA Giardia inh | Sm TGR block | Tb PYK inh
Cc1ccccc1NS(=O)(=O)c1nnc(NC(=O)c2ccccc2C)s1 | -2 | -8% | -2 | -17% | -12% | -11%
O=C(/C(Cl)=C/Nc1ccc(Br)cn1)C(F)(F)F | 35 | -1% | 16* | 17% | 4% | -3%
Cc1ccc(NC2=NCC(=O)N2C2CCCC2)cc1C | 11 | -5% | 1 | -4% | . | 4%
Cc1nc2ccc(NC(=O)c3cccnc3)cc2s1 | 55 | 8% | 8 | -8% | 13% | -1%
CC(=O)c1ccc(S(=O)(=O)N2CCCc3ccccc32)cc1 | 27 | -5% | 11* | 2% | 2% | 2%
Cc1[nH]c2ccccc2c1C(C#N)(C#N)C1C(=O)c2ccccc2C1=O | 22 | -28% | 1 | 10µM* | 45µM* | 2%
O=C(OCn1ncc(Br)c(Br)c1=O)c1ccc(F)cc1 | 13 | 1% | 24* | 4% | 2µM* | -1%
COc1ccccc1NC(=O)CN1CCN(CC(=O)Nc2ccc(F)cc2F)CC1 | 92* | 0% | 32* | 5% | -3% | 9%
CCCCn1c(N)c(N(CCOC)C(=O)CCCn2c(=O)oc3ccccc32)c(=O)[nH]c1=O | . | . | . | . | . | 3%
CNC(=O)N(O)C1N(/N=C/c2ccccc2F)C(=S)SC1(C)C (stereo not given) | -10 | -1% | -4 | -24% | 9% | 1%
COc1ccc(C(c2c(O)ccc3ccccc23)N2CCOCC2)c(OC)c1 (stereo not given) | 65* | 5% | 34 | -5% | 3.5µM* | 0%
CCCCCCCNc1cccc(C)c1 | 5 | 0% | -3 | 3% | -8% | 0%
O=C(/C=C/c1cccc([N+](=O)[O-])c1)NC1CC2CCC1C2 (stereo not given) | 34 | 0% | 19* | -12% | 0% | -10%
Cc1c(-c2ccc(Cl)cc2)[n+](=O)c(-c2ccccc2)cn1[O-] | 9 | -2% | -2 | 0% | 50µM* | 0%
O=c1oc2c(O)cccc2cc1-c1nc2ccccc2[nH]1 | 69* | ? | 47* | 10% | 11% | 2%
COCCn1c(C)cc(C(=O)COC(=O)Cc2n[nH]c(=O)c3ccccc23)c1C | . | . | . | . | -18% | 4%
CC(C)C(=O)Nc1ccc(NC(=O)c2ccccc2Cl)nc1 | 71* | 1% | 38* | -9% | 1% | 4%
COc1ccc(NC(=O)N2CC3(CCNCC3)C2)cc1 | . | . | . | 0% | . | -9%
COc1ccccc1NC(=O)COC(=O)CCC(=O)c1cccs1 | . | . | . | . | 0% | -4%
COC(=O)c1ccc(C(NC(=O)OCc2ccccc2)/C(C)=C/[C@@H](C)C(=O)NCc2cc(F)cc(F)c2)cc1 (stereo not given in full) | . | . | . | -1% | . | .
C[C@]12c3[nH]c4ccccc4c3CCN1C(=O)C(CC(=O)NCCN1CCOCC1)C[C@@H]2C(=O)N1CCCCC1 (stereo not given in full) | . | . | . | . | . | -7%
COc1ccc(-n2nc(C#N)c(Cl)cc2=O)cc1 | -15 | 1% | -5 | -2% | 2.5µM* | 4%
N#Cc1cccc(NC(=O)N2CC[C@@]3(CCCN(C(=O)c4csnn4)C3)C2)c1 | . | . | . | -2% | . | 1%
CCOC(=O)c1c(NC(=O)COc2ccc3ccc(=O)oc3c2)sc(C(=O)N(C)C)c1C | 7 | -2% | -1 | . | 0% | -1%
Cc1cc(/C=N/NC(=O)C(O)(c2ccccc2)c2ccccc2)c(C)n1-c1cccc(C(=O)O)c1 | 10 | 4% | 10 | ? | 32µM* | -16%
SMILES | Shiga toxin inh | LmPK inh | Cycloheximide cs | FBPA Giardia inh | Sm TGR block | Tb PYK inh
N/C(=N\OC(=O)c1cccs1)c1ccccc1 | 80* | 13µM* | 35* | -6% | -1% | ?
O=C(Nc1ccccc1Cl)NC1CCCCCCC1 | 57* | 1% | 40* | . | 5% | 2%
O=C1CN(C(=O)/C=C/c2ccccc2)CCN1 | -4 | -2% | -2 | 12% | -4% | -6%
Cc1cnc(C(=O)Nc2ccc(C)c(S(=O)(=O)N(C)C)c2)cn1 | 8 | -1% | 6 | -1% | 0% | -7%
O=C(COC(=O)c1sc2ccccc2c1Cl)NC1CCCCC1 | 13 | -4% | 20* | 5% | 0% | 1%
O=CC1=C(c2ccccc2)Oc2ccccc2O1 | 94* | -4% | 38* | 14% | 7% | 2%
COc1ccc(-c2nc(-c3ccc(Br)cc3)no2)c(OC)c1 | 197* | -4% | 39* | 0% | -1% | -3%
O=C(N/N=C/c1ccc(Sc2ccccn2)o1)c1cc2ccccc2cc1O | 24 | -10% | 22* | 1% | -1% | -6%
Cc1ccc(O)c(CN2CCN(c3ccccc3)CC2)c1 | 11 | 3% | -2 | 5% | 4% | -5%
C=CCN(C)NC(=S)Nc1ccccc1 | -12 | -7% | -2 | -15% | -14% | -2%
Cc1nn(-c2ccccc2)c(OC(=O)c2ccccc2)c1S(=O)(=O)c1ccccc1 | . | . | . | . | -9% | -5%
Cc1cc(C)nc(NC(=S)NC(=O)c2ccccc2)n1 | 18 | 1% | 2 | ? | 27% | -5%
COc1ccc(C2CC23N=C(c2ccccc2)OC3=O)cc1 (stereo not given) | -3 | -1% | -2 | -3% | 22µM* | -10%
Nc1nc2ccc([N+](=O)[O-])cc2[nH]1 | 15 | -8% | -3 | 3% | 8% | 3%
CN1C(=O)C(C)(C)c2cc(S(=O)(=O)N3CCCC3C(=O)Nc3ccc(F)cc3)ccc21 (stereo not given) | . | . | . | . | 3% | -8%
CCCS(=O)(=O)c1nc(S(=O)(=O)c2ccc(C)cc2)c(N2CC(C)OC(C)C2)s1 (stereo not given) | -12 | -3% | 1 | . | 18µM* | -10%
CN(C)CCn1c(COc2ccccc2)nc2ccccc21 | . | . | . | . | . | -1%
CN(C)S(=O)(=O)Oc1cccc(C(=O)Nc2ccc([N+](=O)[O-])cc2)c1 | 79* | 9% | 50* | 2% | 1% | -2%
COc1ccc(C2=CC(c3cccc(C)c3)n3nnnc3N2)cc1 (stereo not given) | 43 | . | 28* | . | -32% | 2%
COc1ccccc1N/N=C(\C#N)C(=N)N1CCOCC1 | 14 | 2% | 6 | -11% | -4% | -1%
O=C(OCC(=O)N1CCc2ccccc21)c1cccnc1Cl | 69* | -25% | 35* | 0% | 5% | -1%
CCC(C)NC(=O)Cn1c(=O)n(Cc2ccc(C(=O)NCCCOC)cc2)c(=O)c2ccccc21 (stereo not given) | . | . | . | . | 2% | 2%
COc1cccc(NC(=O)CN(C)C(=O)c2ccc(-c3ccccc3Cl)o2)c1 | 7 | -1% | 11* | . | 1% | -9%
